D1 allo mod: allosterically modulates the human D1 dopamine receptor; HEK293 D1, CRE-luciferase, dopamine EC30 potentiation; actives deviate in either direction; 58,000 tested, 5.9% active; AID 641; P21728; B-score at 10 µM;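 active means luminescence count or its row- and column-corrected plate score outside the 99.7% band of the plate's sample wells, on either side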
Target sequence (P21728 whole entry, looked up): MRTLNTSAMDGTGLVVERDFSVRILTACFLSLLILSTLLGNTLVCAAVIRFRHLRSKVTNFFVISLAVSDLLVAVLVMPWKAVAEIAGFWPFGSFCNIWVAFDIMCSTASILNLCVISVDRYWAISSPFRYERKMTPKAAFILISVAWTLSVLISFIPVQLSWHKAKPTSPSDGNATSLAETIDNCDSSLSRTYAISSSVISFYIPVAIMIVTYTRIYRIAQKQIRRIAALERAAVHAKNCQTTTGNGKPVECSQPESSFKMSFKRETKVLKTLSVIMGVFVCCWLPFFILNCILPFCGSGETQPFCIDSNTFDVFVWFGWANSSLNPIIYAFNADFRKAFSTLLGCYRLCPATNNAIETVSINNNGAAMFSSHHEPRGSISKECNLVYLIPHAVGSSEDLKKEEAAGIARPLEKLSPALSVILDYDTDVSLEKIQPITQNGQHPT
M1 antagonist: M1 muscarinic receptor (rat) antagonism; B-score at 10 µM; 64,000 tested, 3.4% active; P08482; CHO-M1 cells, Fluo-4 calcium, ACh EC80 antagonist mode; hits give low values; AID 628;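 active means calcium fluorescence response, raw or row-and-column corrected B-score, differing from the plate sample mean either way at a set confidence level, mostly lower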
M1 agonist: M1 muscarinic receptor agonism. 64,000 tested, 3% active. AID 626. B-score at 10 µM. CHO-M1 cells, Fluo-4 calcium fluorescence, agonist mode; hits give high values;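 active means fluorescence rise, raw or as B-score row- and column-corrected plate score, outside the 99.7% band of its plate's samples, either direction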
WNV protease inh: inhibitors of West Nile virus NS2B-NS3 protease; P06935; AID 577; WNV NS2B-NS3 protease, fluorogenic substrate Ex360/Em465; hits give low values; 65,000 tested, 0.18% active; z-score (test concentration not listed); in the data active means z-score below about -3
Htt clearance: compounds clearing mutant huntingtin protein; HeLa Exon1htt(103Q)mCFP, aggregate imaging; zero = plate's median compound well; inhibition, % at 1.5 µM; 47,000 tested, 0.42% active; AID 853;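 active means inhibition of aggregate fluorescence above about 70%, also judged a hit by eye on the cell image, limit read from the data, passing the limit was not always enough; inconclusive means no rule stated for this call; inactive means not judged a hit on image review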;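 further: cells exposed to compound for three days before fixation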
M1 ag confirm: confirmation of rat M1 muscarinic receptor agonists; shares compounds with M1 agonist; CHO-M1 cells, Fluo-4 calcium fluorescence, agonist mode; actives lie on both sides; fluorescence change (max-min) at 10 µM; 1,700 tested, 19% active;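 active means fluorescence change differs from the solvent-only DMSO control mean at a set confidence level in both duplicate runs; inconclusive means differs from solvent-only control mean in just one of two runs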;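 further: an EC20 dose of acetylcholine follows compound addition during the same imaging run; raw fluorescence intensity difference in instrument units with no normalization to controls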
M4 ag counter: counter-screen for M1 agonists: activity at rat M4 receptor. shares compounds with M1 agonist. CHO M4/Gqi5 cells, Fluo-4 calcium fluorescence, agonist mode; actives lie on both sides. fluorescence change (max-min) at 10 µM. 1,700 tested, 9% active. AID 1741;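 active means fluorescence change differing from the plate's solvent-only control wells at 99.7% confidence in both duplicates, whether higher or lower; inconclusive means differs from solvent controls in only one of two duplicates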
An asterisk follows results filed as active; ? = inconclusive; · = no result shown. Most compounds without a hit are left out; they make up all but 8.9% or so of the library.

SMILES	D1 allo mod	M1 antagonist	M1 agonist	WNV protease inh	Htt clearance	M1 ag confirm	M4 ag counter
CCN(Cc1ccccc1)C(=O)Cn1c(=O)n(CC(=O)NCc2ccco2)c(=O)c2sccc21	·	-0.14	0.072	0.95	·	·	·
Cc1ccc2[nH]c3c(c2c1)CN(C(=O)CN1CCN(c2cccc(C)c2C)CC1)CC3	0.0052	-0.31	-3*	-0.37	·	37	-5.4
COc1ccc(C(=O)Nc2cccc3c2C(=O)NC3=O)cc1S(=O)(=O)N1CCOCC1	1.4	-0.25	-1.9	0.25	·	·	·
CCc1cc2cccc(C)c2nc1SCC(=O)N1CCN(C(=O)c2ccco2)CC1	1.4	-0.11	2.5*	-1.3	·	-2.2	-3.5
Cc1cccc(NC(=O)c2cc(NC(=O)c3ccco3)ccc2Cl)n1	-0.079	-0.88	2.5*	0.52	40	0.72	-8
CCOc1cc(CO)cc(Br)c1OCC(=O)O	·	·	·	·	-23	·	·
O=C(C1CC1)N1CCN=C1SCc1cccc(F)c1	·	-0.021	-0.13	0.42	·	·	·
CCCCNC(=O)C(C#N)c1nc2ccccc2nc1N1CCCC1 (stereo not given)	1.5	-1.8	54*	-0.92	·	856*	750*
Nc1cccc2c1C(=O)N(C(=O)c1ccc(S(=O)(=O)N3CCCCCC3)cc1)C2=O	-0.24	-0.035	7.5*	0.19	7	23	-23
CCN(C(=O)c1ccc(C(C)(C)C)cc1)c1nnc(Cn2nnc3ccccc32)s1	-1.3	-0.64	3.2*	-0.06	19	?	-54
CC(=O)C(C)Oc1ccc2c3c(c(=O)oc2c1)CCCCC3 (stereo not given)	1.5	-0.29	-0.6	-0.01	-3	·	·
COc1ccc(-c2nnn(CC(=O)N(C3CCCCC3)C(C)C(=O)NC3CCCC3)n2)cc1OC (stereo not given)	3.3	0.11	0.14	0.59	1	·	·
CCC(=O)N(CC)c1nc(-c2ccc(OC)cc2)cs1	·	0.68	46*	1.3	39	?	-75*
COc1ccccc1NC(=O)CCn1c(=O)sc2ccccc21	0.2	0.026	-0.6	-0.08	·	·	·
Clc1ccc(Cn2ncc3c(N4CCCCC4)ncnc32)cc1	0.12	-0.19	0.68	0.05	19	·	·
Cc1sc(N)nc1-c1cccs1	·	·	·	·	31	·	·
Cc1c(C(=O)NCCc2ccccc2)oc2ccc(S(=O)(=O)N3CCOCC3)cc12	·	-1.7	2.3*	-0.62	·	-31*	?
Cc1ccc2c(c1)nnn2C1CCN(S(=O)(=O)c2cccc(S(=O)(=O)N(C)C)c2)CC1	-1.4	-1.3	4.9*	0.16	·	?	-63
CCOC(=O)c1c(C)oc2cc3c(C(=O)OCC)c(C)oc3cc12	·	·	·	·	-33	·	·
CCOc1ccc(C2C=C(c3ccc(F)cc3)Nc3ncnn32)cc1 (stereo not given)	-0.66	-0.6	25*	0.67	·	146*	94
COc1ccc2c(C)nc(Nc3nc(C)cc(C)n3)nc2c1	0.0094	-0.7	-0.14	0.11	·	·	·
Cc1ccc(C(c2nnnn2Cc2ccccc2)N2CCN(Cc3ccccc3)CC2)cc1 (stereo not given)	·	·	·	·	21	·	·
O=C(NC1CCCC1)c1cnn2c(C(F)(F)F)cc(-c3ccc4c(c3)OCO4)nc12	-0.4	-0.86	14*	0.37	-8	23	8.7
CCC(C)[C@H](NC(=O)NCC1CCCO1)C(=O)OC (stereo not given in full)	0.14	1	5*	-2.6	-8	-1.9	-9.1
O=C(c1cncc(Br)c1)N1CCCc2ccccc21	1.2	0.28	0.33	1.1	54	·	·
SMILES	D1 allo mod	M1 antagonist	M1 agonist	WNV protease inh	Htt clearance	M1 ag confirm	M4 ag counter
C=CCn1c(C)cc(C(=O)CSc2nnc(-c3cccc(S(=O)(=O)N(CC)CC)c3)o2)c1C	1.6	0.49	1.9	1.1	·	·	·
O=C(NCc1ccco1)c1ccc2c(=O)n(Cc3ccco3)c(SCC(=O)N3CCCC3)nc2c1	0.23	-0.42	0.77	-0.98	23	·	·
CCOC(=O)c1coc(CNC(=O)c2c(C)oc3c2CCCC3)c1	2.7	0.27	15*	-0.67	·	?	-49
CCn1c(=O)cc(SCC(=O)N2CCN(c3ccccc3OC)CC2)c2ccccc21	0.74	0.31	4.5*	0.37	22	?	-30
CCCOc1ccc(OC(=O)c2ccc(Br)o2)cc1	0.46	0.42	-0.54	0.24	·	·	·
Cc1ccc(CCN2CC(C(=O)NCCCN3CCOCC3)CC2=O)cc1 (stereo not given)	0.82	-0.31	0.75	-1.1	·	·	·
O=S(=O)(Nc1ccc2nc(C(F)(F)F)[nH]c2c1)c1ccccc1	-1.3	-0.22	2.4*	-0.96	-20	-20	-32
Cc1nc2ccccc2c2nc(N)nn12	·	·	·	·	-3	·	·
Oc1ccc2oc3c(c2c1/C=N/n1cnnc1)CCCC3	-0.71	1.2	1.3*	0.31	-19	?	-61
COC(=O)c1ccc(C(=O)OC)c(NC(=O)CCC(=O)O)c1	1.3	1.2	4.2*	-0.12	33	-7.7	-16
Cc1noc(C)c1S(=O)(=O)Nc1ccc(C(=O)NC2CCCCCC2)cc1	1.7	-1.1	-0.09	0.0043	33	·	·
CCOc1ccc2nc(N3CCCC(C(=O)NCCCN4CCOCC4)C3)sc2c1 (stereo not given)	·	1	2.1*	0.18	·	6.7	-38
Cc1cccn2c(=O)c3cc(C#N)c(=NC(=O)c4ccncc4)n(CCCOC(C)C)c3nc12	-0.15	0.0034	83*	2.9	-13	587*	511*
O=C(CCCCCn1c(=S)[nH]c2cc3c(cc2c1=O)OCO3)N1CCN(C2CCCCC2)CC1	0.66	-5.1*	2.1*	0.03	-47	-23	?
COC(=O)c1ccc(NC2=CC(=O)CC(C)(C)C2)cc1	-0.65	0.004	-0.035	-1.7	·	·	·
O=C(CSc1nnc(CNC(=O)c2cccs2)o1)NCCc1ccccc1	-0.083	0.029	0.11	-0.84	·	·	·
c1ccc(-n2ncc3c2ncn2cnnc32)cc1	·	-0.77	27*	-2.1	·	-9.5	-33
COCCCNc1ncnc2nc[nH]c12	0.7	-1.6	-0.26	-0.6	·	·	·
O=C(CSc1nncs1)NC(=O)NCc1ccccc1	0.013	-0.0083	-2.1	-0.51	·	·	·
O=C(CCn1nc(-c2ccc(Cl)cc2)c2ccccc2c1=O)NCCN1CCOCC1	·	·	·	·	36	·	·
COc1ccc(-c2cc(C(F)(F)F)n3ncc(C(=O)NCc4ccco4)c3n2)cc1	0.4	-0.69	2.9*	-0.55	29	10	4.9
CCC(=NC(C)c1ccccc1)c1c(O)n(C)c(=O)n(C)c1=O (stereo not given)	-1.3	-0.51	3.8*	-0.66	-50	-6.7	-28
COc1ccc(C(=O)N2CCN(c3ccc(C)c(C)c3)CC2)cc1OC	0.19	0.03	-2.5*	-0.11	·	?	-83*
O=C(CCCn1c(=O)[nH]c2ccccc2c1=O)N1CCN(c2ccccn2)CC1	-0.76	0.83	-0.29	-0.66	·	·	·

Compound activity (PubChem)
